Measured values reported in PubChem BioAssay.
For part of these data: Results with a measured potency or affinity are listed apart. Active and inactive are the calls of the source.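 How the source made its calls, unless noted: active means fitted half-maximal concentration within the tested dose range, moderate curve steepness, a statistically real signal drop, and little compound fluorescence or tag-binding interference; inactive means the rest.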

What was measured:
[1] = target: Cell division control protein 42 homolog (Homo sapiens) (UniProt P60953); test: activated mutant Cdc42 GTP-binding inhibitors, dose response, biochemical, multiplex bead flow cytometry, Bodipy-FL-GTP (AID 1333)
Cell division control protein 42 homolog (Homo sapiens), sequence (P60953 whole entry, looked up): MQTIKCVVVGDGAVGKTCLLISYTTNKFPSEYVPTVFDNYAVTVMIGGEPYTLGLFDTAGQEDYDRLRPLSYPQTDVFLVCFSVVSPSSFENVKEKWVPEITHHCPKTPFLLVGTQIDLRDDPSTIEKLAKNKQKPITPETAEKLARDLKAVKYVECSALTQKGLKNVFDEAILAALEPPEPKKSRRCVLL

[2] = target: Cell division control protein 42 homolog (Homo sapiens) (UniProt P60953); test: wildtype Cdc42 GTP-binding inhibitors, dose response, biochemical, multiplex bead flow cytometry, Bodipy-FL-GTP (AID 1334;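 active means fitted half-maximal concentration within the tested range, moderate curve steepness, significant signal drop, and little compound fluorescence or bead-linkage interference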); details: bead-based flow cytometry, Bodipy-FL-GTP binding to GST-Cdc42; at 100 µM (top of the series) unless noted
[3] = target: GTPase HRas (Homo sapiens) (UniProt P01112); test: inhibitors of GTP binding to wildtype Ras, dose response, biochemical, multiplex bead flow cytometry (AID 1335;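 active means fitted half-maximal concentration within 10 nM to 100 µM, steepness 0.5 to 2, significant signal drop, low assay interference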); details: bead-based flow cytometry, Bodipy-GTP binding to GST-Ras; at 100 µM (top of the series) unless noted
GTPase HRas (Homo sapiens), sequence (P01112 whole entry, looked up): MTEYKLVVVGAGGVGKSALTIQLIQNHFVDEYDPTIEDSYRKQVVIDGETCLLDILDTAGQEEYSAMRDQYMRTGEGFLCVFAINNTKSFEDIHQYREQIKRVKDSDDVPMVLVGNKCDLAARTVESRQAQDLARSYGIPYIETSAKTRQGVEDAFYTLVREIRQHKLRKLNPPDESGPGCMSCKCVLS

[4] = tested on: Ras-related protein Rab-7a (dog), GTP binding; test: Rab7 GTP binding inhibitors, potency, dose response, biochemical, wildtype, multiplex bead flow cytometry (AID 1336; call rule not given here)
[5] = target: Ras-related C3 botulinum toxin substrate 1 (Homo sapiens) (UniProt P63000); test: wildtype Rac1 GTP binding inhibitors, dose response, biochemical, multiplex bead flow cytometry (AID 1340;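 active means dose curve with midpoint inside tested range, moderate steepness, plateau gap beyond fit error, low compound glow and bead-link interference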); details: GST-Rac1 beads, Bodipy-FL-GTP binding; at 100 µM (top of the series) unless noted
[6] = target: GTPase HRas (Homo sapiens) (UniProt P01112); test: activated Ras mutant GTP binding inhibitors, dose response, biochemical, multiplex bead flow cytometry (AID 1341;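 active means dose-response curve with midpoint inside the tested range, moderate steepness, significant amplitude and little compound fluorescence or bead-attachment interference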;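 further: GST-tagged constitutively activated Ras mutant immobilized on beads and multiplexed with other GTPases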)

SMILES	outcome [1]	fluorescence, percent of control (lower = inhibition) [2] [%]	GTP binding, percent of control [3] [%]	outcome [4]	GTP binding signal, raw median fluorescence (lower = inhibition) (MCF (arbitrary fluorescence units)) [5]	outcome [6]
O=C(COc1ccccc1C(=O)N/N=C\c1ccc(O)c(O)c1)N/N=C/c1ccc(O)c(O)c1	inactive	38	157	inactive	193	inactive
Cc1nnc(OC(C)C)c2nn(-c3ccccc3F)c(C)c12	inactive	55.1	69.3	inactive	0	inactive
Cc1ccccc1-c1nnc(NC(=O)c2ccc(N3C(=O)CCC3=O)cc2)s1	inactive	48.6	65.8	inactive	236	inactive
Cc1ccccc1CSc1ncccc1C(=O)O	inactive	74.5	87.9	inactive	48.3	inactive
Cc1ccc(-n2c3nc(=O)[nH]c(=O)c-3cc3cc([N+](=O)[O-])ccc32)cc1	inactive	34.4	71	inactive	103	inactive
Cc1nc2ccccn2c1-c1csc(Nc2cccc(O)c2)n1	inactive	35.4	80.4	inactive	216	inactive
O=C(O)c1cc(Sc2ccc(F)cc2)nc2ccccc12	inactive	59.8	86	inactive	30.2	inactive
CCCCOC(=O)c1cccnc1SCCc1ccccc1	inactive	48.2	125	inactive	69.8	inactive
COc1ccc2c(C)nc(N/C(N)=N/S(=O)(=O)c3ccc(C)cc3)nc2c1	inactive	38.9	87.9	inactive	272	inactive
COc1c(C)cccc1C(=O)NC(=S)Nc1ccc2c(c1)Cc1ccccc1-2	inactive	73.4	151	inactive	144	inactive
Cc1cc(C(F)(F)F)c(C#N)c(SCC(=O)Nc2nc3ccccc3s2)n1	inactive	89.9	105	inactive	188	inactive
Cc1c(C=O)c2ccccn2c1C(=O)c1ccc(Cl)c([N+](=O)[O-])c1	inactive	31.5	78.3	inactive	247	inactive
COc1cc(/C=N/Nc2ccc(S(N)(=O)=O)cc2)cc(OC)c1OC	inactive	31.7	75.4	inactive	175	inactive
CCOC(=O)c1c2c3c(c(Cl)ccc3[nH]c1=O)C(=O)c1ccccc1-2	inactive	19.1	46.2	inactive	103	inactive
COc1ccc(C=O)cc1CSc1ncccc1C(=O)O	inactive	61.6	88.9	inactive	33.8	inactive
O=C(O)c1nnn(Cc2ccccc2)c1C(=O)O	inactive	60.5	82.2	inactive	33	inactive
O=C(CSc1ccc2nnc(-c3cccs3)n2n1)N1CCCC1	inactive	33	74.6	inactive	178	inactive
CCc1nnc(NC(=O)CCC(=O)N2CCN(c3ccccn3)CC2)s1	inactive	94	163	inactive	190	inactive
CCc1ccccc1NC(=O)N1C2CCCC1CC(NC(C)=O)C2 (stereo not given)	inactive	102	152	inactive	191	inactive
COc1cc(-c2cc(-c3ccc(O)cc3)nc(N)c2C#N)ccc1O	inactive	28	70.9	inactive	158	inactive
COc1cc(/C=N/Nc2ncnc3sc4c(c23)CCC4)ccc1O	inactive	33.9	48.1	inactive	126	inactive
CCCCCCCCSc1nnc2[nH]c(=O)cc(N)n12	inactive	33.4	79.8	inactive	241	inactive
O=C(NCCc1c[nH]c2ccccc12)c1cccc(S(=O)(=O)Nc2ccccc2Cl)c1	inactive	32.1	71.4	inactive	175	inactive
CCCN(N=Nc1cccc([N+](=O)[O-])c1)c1cccc([N+](=O)[O-])c1	inactive	84.9	156	inactive	170	inactive
COc1ccc(C(=O)NC(=S)N2CC(C)OC(C)C2)cc1 (stereo not given)	inactive	54.3	68.1	inactive	216	inactive
CC(C)[C@H](NC(=O)c1ccccc1)C(=O)OCC(=O)NCCc1ccc(F)cc1	inactive	50.5	66.5	inactive	209	inactive
COCc1cc(C)nc(N/N=C/c2ccc(-c3ccc(C(=O)O)c(Cl)c3)o2)c1C#N	inactive	30.6	74.4	inactive	180	inactive
N#CC(c1ccc(Cl)nn1)c1ccc(Cl)cc1Cl (stereo not given)	inactive	34.5	77.7	inactive	263	inactive
COc1ccc(/C=N/NC(=O)Nc2cccc3nsnc23)cc1OC	inactive	45.1	46.7	inactive	132	inactive
Cc1csc(NC(=O)c2cc(=O)[nH]c3ccc(S(=O)(=O)N4CCOCC4)cc23)n1	inactive	31.8	74.5	inactive	190	inactive
